Assay results from PubChem BioAssay AID504434 (National Center for Advancing Translational Sciences (NCATS), 2011).
Records with an inconclusive call do not appear. The call rests on the fitted dose curve; in most records, active means well fitted curve in the direction sought with a large enough effect; inconclusive means small, poorly fitted or top-dose-only effect, or effect the other way, or another doubt; inactive means no such curve, though single readings can be large or run the other way.

experiment: Secondary Assay for lipid storage modulators: AML12 cell LDSA assay for probe SAR; details: AML12 lipid droplet accumulation, BODIPY 493/503 imaging, oleate; series mostly up to 46.1 µM; activity change, negative = inhibition: at the top concentration
Text: NIH Molecular Libraries Probe Production Centers Network [MLPCN] NIH Chemical Genomics Center [NCGC] MLPCN Grant: 1 R03 MH085686-01 Assay Submitter (PI): Beller, Mathias; Max-Planck-Institut fur Biophysikalische Chemie NCGC Assay Overview: Storing lipids as a reservoir for energy or the anabolism of elementary metabolites is a common feature of probably all cells and is conserved from bacteria to humans. The universal cellular lipid storage organelle is the so-called lipid storage droplet (LD). Although ubiquitous, LDs share a simple structure composed of a hydrophobic core that harbors the storage lipids, which is shielded by a droplet-specific phospholipid monolayer to which proteins are attached. The current model of LD biogenesis involves an incorporation of the lipid core into the membrane leaflets of the endoplasmic reticulum (ER) followed by a subsequent budding-like maturation of a LD, which ultimately pinches off. Once released, LD volume can increase by localized lipogenesis or fusion of existing droplet. Storage lipids are re-mobilized enzymatically by lipase activity. Lipase regulation in the adipocyte is heavily studied and involves multiple components including catecholamine signaling, the LD-associated proteins Perilipin and comparative gene identification (CGI-58) and at least two lipases named hormone sensitive lipase (HSL) and adipocyte triglyceride lipase (ATGL). LD regulation outside of the adipocyte is poorly understood and only few components are known. However, there is an urgent need to learn more about ectopic fat depots as mislocalized storage of lipids, for example in the liver or muscle, is an eminent health problem associated with insulin resistance or the metabolic syndrome.
NCGC Assay Protocol Summary: The assay was performed with AML12 cells, using an oleic acid feeding protocol similar to the S3 assay. We dispensed 4 uL of cells to give 700 cells/well into Greiner bio-one 1,536-well plates (black walled, clear bottom). Triacsin C (Sigma-Aldrich T-4540), an inhibitor of long-chain fatty acyl CoA synthetase that blocks synthesis of triglycerides, was used as a positive control for lipid under-storage using a final concentration of 20 uM. The orexin antagonist, SB408124 - previously identified to stimulate lipid over-storage, was used as a positive control for lipid over-storage using a final concentration of 20 uM. A total of 23 nL of compound solution of different concentrations were transferred to the assay plates using a Kalypsys pin tool equipped with a 1,536-pin array containing 10-nL slotted pins (FP1S10, 0.457-mm diameter, 50.8 mm long; V&P Scientific). One microliter of oleic acid was added (400 uM final concentration), and the plate was lidded with stainless steel rubber gasket lined lids containing pinholes. After 18-24 h incubation at […] and 95% humidity, 4 uL of the dyes BODIPY 493/503 (Molecular Probes) and the Cell Tracker Red CMTPX dye (Molecular Probes) were added to the wells to stain lipid droplets and enumerate cell number, respectively. Fluorescence was detected by excitation of the fluorophores with a 488-nm laser on an Acumen Explorer (TTP Lab Tech). The total intensity in channel 2 (500-530 nm) reflected lipid droplet accumulation. Cells were detected using channel 3 (575-640 nm) with 5-um width and 100-um depth filters. The ratio of the number of objects in PMT channel 2 over the number of objects in PMT channel 3 was also calculated. Percent activity was computed relative to an internal control (100% inhibited lipid droplet deposition due to the presence of 20 uM Triacsin C), which was added to 32 wells/plate.

Activity change, negative = inhibition, inactive:
Cc1ccc(CC(=O)Nc2nc(-c3cccs3)cs2)cc1 -12.9%, O=C(NC1CCCc2c1cnn2-c1ccc(F)cc1F)c1ccn[nH]1 (centres undefined) -31.6%, CN(C)CC(=O)NC1CCCc2c1cnn2-c1ccc(F)cc1F (centres undefined) 5.26%, CCn1c(C(=O)NCCc2ccc(OC)c(OC)c2)cc2sccc21 -25%, CC(C)(C)n1ncc2c(=O)n(Cc3ccc(-c4ccccc4C#N)cc3)cnc21 1.32%, COc1ccc(-c2cnc(SCC(=O)Nc3nc(C)cs3)n2-c2ccccc2)cc1 15.2%, CCOC(=O)C1CCN(C(=O)C(C)(C)NC(=O)Nc2ccc([N+](=O)[O-])cc2)CC1 -39.6%, COc1ccc(Cl)cc1NC(=S)N1CCN(c2ccc(F)cc2)CC1 -21.4%, Cc1ccc(C)c(-c2csc(NC(=O)CSc3nnc(Nc4ccc(OC(F)(F)F)cc4)s3)n2)c1 15.7%, O=C(Cc1cccs1)Nc1nc(-c2ccc(F)cc2)cs1 4.29%, S=C(Nc1cc(Cl)ccc1Oc1ccccc1)N1CCN(c2ncccn2)CC1 10%, CCOc1ccc(NC(=O)NC2(C(=O)N3CCCCC3)CCCCC2)cc1 -27.8%, CCOC(=O)C1CCN(C(=O)C(C)(C)NC(=O)Nc2ccc(N)cc2)CC1 -8.33%, Cc1sc(NC(=O)Cc2cccs2)nc1-c1ccccc1 -27.1%
